Assay outcomes (PubChem BioAssay)
A selection: hits, their analogues and other compounds. The true share with any hit is near 19%.
VP16 counter = Gal4-VP16 reporter inhibition counter-screen; Drosophila S2 Gal4-VP16 UAS-luciferase, luminescence, 20 h; Potency, µM (titrated, usually from 53.6 µM), most hits filed as inhibitors; hit rate 3.5% among 310,000; AID 2546;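 note: Gal4-VP16 expression switched on by copper sulfate through the metallothionein promoter; nearly all actives have a fitted effect of over 50% in size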
TDP1 cell CPT = DT40-hTDP1 cell growth loss with CPT. Potency, µM (top dose mostly 46.2 µM), actives largely listed as inhibitors. hit rate 12% among 420,000. chicken DT40 Tdp1-/-;hTDP1 cells + 20 nM CPT, ATP luminescence, 48 h. AID 686979; note: nearly all actives have a fitted effect of over 55% in size
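Cell growth measured by CellTiter-Glo luminescence after a minimum 48 h, 37 C compound exposure with 20 nM CPT in Tdp1-knockout DT40 cells stably expressing hTDP1, seeded 400/well; qHTS titration format.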
RORgamma inh = inhibitors of mouse ROR gamma transcriptional activity; P51450; Drosophila S2 Gal4-RORgamma UAS-luciferase reporter, 20 h; Potency, µM (series often up to 53.6 µM), actives largely listed as inhibitors; hit rate 5.4% among 310,000; note: nearly all actives have a fitted effect of over 60% in size
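Schneider cells (Drosophila), stable Gal4 DBD–ROR gamma + UAS-luc; 1 hr cmpd preincubation; Cu2+ induction 700 uM final; 20 hr ambient; luminescence.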
TDP1 cell noCPT = qHTS for Inhibitors of human tyrosyl-DNA phosphodiesterase 1 (TDP1): qHTS in cells in absence of CPT. DT40 Tdp1-/- hTDP1 cells, no CPT, ATP luminescence, 48 h. Potency, µM (titrated, usually from 46.2 µM), actives largely listed as inhibitors. hit rate 15% among 420,000. AID 686978, 2013; note: nearly all actives have a fitted effect of over 55% in size
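Cells were dispensed at 400 per well, compounds added by pin tool, plates incubated ≥48 hr at 37 °C, then CellTiter-Glo added for 30 min at room temperature before luminescence reading. Line: DT40 Tdp1-/- complemented with hTDP1; camptothecin omitted.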
TDP1 block = TDP1 (human) enzyme inhibition; Q9NUW8; recombinant TDP1, AlphaScreen DNA substrate cleavage; Potency, µM (series often up to 130 µM), most hits filed as inhibitors; hit rate 0.28% among 350,000; AID 485290; note: nearly all actives have a fitted effect of over 40% in size
Target sequence (Q9NUW8 whole entry, looked up): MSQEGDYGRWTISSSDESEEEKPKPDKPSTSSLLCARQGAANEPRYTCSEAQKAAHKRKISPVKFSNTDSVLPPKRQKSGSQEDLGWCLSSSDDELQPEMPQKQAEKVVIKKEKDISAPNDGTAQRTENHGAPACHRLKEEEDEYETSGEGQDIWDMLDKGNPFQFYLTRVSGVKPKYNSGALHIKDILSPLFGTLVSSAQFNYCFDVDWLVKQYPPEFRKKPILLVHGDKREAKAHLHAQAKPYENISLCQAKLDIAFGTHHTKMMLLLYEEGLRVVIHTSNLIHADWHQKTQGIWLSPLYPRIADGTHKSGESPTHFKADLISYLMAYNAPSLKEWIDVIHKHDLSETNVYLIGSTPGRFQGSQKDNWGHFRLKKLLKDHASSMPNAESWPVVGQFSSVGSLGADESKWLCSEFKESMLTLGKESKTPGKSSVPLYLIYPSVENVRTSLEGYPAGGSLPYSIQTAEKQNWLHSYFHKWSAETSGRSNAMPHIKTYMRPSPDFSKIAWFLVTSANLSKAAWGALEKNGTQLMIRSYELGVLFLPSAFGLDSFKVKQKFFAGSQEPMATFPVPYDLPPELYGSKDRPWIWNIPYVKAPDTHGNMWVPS
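Signal: AlphaScreen proximity between streptavidin donor and anti-FITC acceptor beads on intact substrate. Reaction: Tdp1 1 nM, substrate 15 nM final, 5 min RT after 15 min compound preincubation.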
Large screens that a line does not name were inactive; ! = not confirmed by another sample. Calls come from the whole dose curve; as a rule, active = well fitted curve in the direction sought with a large enough effect; inconclusive = small, poorly fitted or top-dose-only effect, or another doubt; inactive = no such curve, though single readings can be large; an effect the other way counts as inactive or inconclusive.

Cc1cc(Cl)cc(Cl)c1OCCOCCN(C)C	TDP1 cell CPT inconclusive, TDP1 cell noCPT 14.6µM (no result: TDP1 block)
COc1ccc(N2CCN(CC(=O)Nc3ccccc3C(=O)NCc3ccccc3)CC2)cc1	TDP1 cell CPT 15µM, TDP1 cell noCPT 18µM (no result: VP16 counter, RORgamma inh)
COc1cccc(OCc2cc(/C=N/Nc3ccc(C(=O)O)cc3)ccc2OC)c1	VP16 counter 7.9µM, TDP1 cell CPT 21µM, RORgamma inh 0.28µM, TDP1 cell noCPT 21µM
Cc1occc1C(=O)N1CCN(C(c2ccccc2)c2ccccc2)CC1	TDP1 cell CPT inconclusive, TDP1 cell noCPT inconclusive
CN1CCN(c2ccc(CNC(=O)C3(C)Cc4c(-c5ccccc5)ccnc4O3)cc2)CC1 (centres undefined)	TDP1 cell CPT 26µM, TDP1 cell noCPT 21µM (no result: VP16 counter, RORgamma inh, TDP1 block)
COc1cccc(C2c3c(-c4ccccc4O)n[nH]c3C(=O)N2CCc2ccc(OC)c(OC)c2)c1 (centres undefined)	TDP1 cell CPT 15µM, TDP1 cell noCPT 18µM (no result: VP16 counter, RORgamma inh)
CCCCN(C)CCNC(=O)c1c[nH]c2ccc(S(=O)(=O)N(CC)CC)cc2c1=O	none
Oc1cc2c(cc1O)C(c1ccccc1)CNCC2 (centres undefined)	TDP1 cell CPT inconclusive, TDP1 cell noCPT 26µM!
Cc1cccc(C(=O)NCc2nc3ccccc3n2Cc2ccccc2Cl)c1	TDP1 cell CPT inconclusive, TDP1 cell noCPT inconclusive (no result: VP16 counter, RORgamma inh)
COc1ccc(-n2nc(C(=O)NCC(=O)NCCCN3CCN(C)CC3)c3ccccc3c2=O)cc1OC	none (no result: TDP1 block)
CCc1cccc(NC(=O)CN2C(=O)NC3(CCCCCCC3)C2=O)c1	TDP1 cell CPT 10µM, RORgamma inh inconclusive, TDP1 cell noCPT 15µM
CC(NCC(O)COCc1ccc(Cl)cc1)c1ccccc1 (centres undefined)	TDP1 cell CPT inconclusive, TDP1 cell noCPT inconclusive
CN(CCO)c1nc(NCc2ccccc2)c2cnn(C)c2n1	TDP1 cell CPT inconclusive
COc1ccc(-c2ccc(SCC(=O)N3c4ccccc4CC3C)nn2)cc1OC (centres undefined)	TDP1 cell CPT inconclusive, RORgamma inh inconclusive, TDP1 cell noCPT inconclusive
N#Cc1cccc(NC(=O)N2CCCC3(CCN(C(=O)c4cccc(F)c4)CC3)C2)c1	TDP1 cell noCPT inconclusive (no result: TDP1 block)
C[n+]1ccc(/C=C/c2ccc([N+](C)(C)C)cc2)c2ccccc21	TDP1 cell CPT 0.14µM, TDP1 cell noCPT 0.16µM (no result: VP16 counter, RORgamma inh, TDP1 block)
OC[C@@H]1CN(Cc2ccc(F)cc2)C[C@H](n2cnc3c(NC4CC4)ncnc32)O1	TDP1 cell CPT inconclusive (no result: VP16 counter, RORgamma inh, TDP1 block)
COc1cc(Br)c(C(C)NC(=O)c2cccc(Br)c2)cc1OC (centres undefined)	TDP1 cell CPT 26µM, TDP1 cell noCPT 23µM
CCC(CC)C(C(=O)NCc1ccccc1)N(C)Cc1ccc(Cl)c(Cl)c1 (centres undefined)	TDP1 cell CPT 21µM, TDP1 cell noCPT 15µM (no result: VP16 counter, RORgamma inh, TDP1 block)
CCOc1ccc(NC(=O)c2ccc(C#CC(C)(C)O)cc2)cc1	none
CCOC(=O)C1=CCN(S(=O)(=O)c2ccccc2Br)C1c1ccc(C)cc1 (centres undefined)	TDP1 cell noCPT inconclusive (no result: VP16 counter, RORgamma inh, TDP1 block)
O=C(NC1CCCCC1)c1cnn2c(C(F)(F)F)cc(-c3ccco3)nc12	TDP1 cell CPT 23.1µM, RORgamma inh inconclusive, TDP1 cell noCPT inconclusive
CCC(=O)N1c2ccc(S(=O)(=O)NC3CCCCC3)cc2CC1C (centres undefined)	TDP1 cell CPT 21µM, TDP1 cell noCPT inconclusive
COc1ccc2ccccc2c1-c1csc(N)n1	none (no result: TDP1 block)
CCN(Cc1cc2cccc(C)c2[nH]c1=O)C(=O)c1ccccc1OC	TDP1 cell CPT inconclusive, TDP1 cell noCPT 23.1µM
CC(O)CNCCCOc1ccccc1OCc1ccccc1 (centres undefined)	TDP1 cell noCPT inconclusive (no result: TDP1 block)
COc1ccc(N2CCN(CC(O)COCc3ccccc3)CC2)cc1 (centres undefined)	none
CCN1CCN(C(c2cccs2)C(C)NC(=O)c2c(F)cccc2F)CC1 (centres undefined)	none
O=C(N/N=C/c1cn(-c2ccccc2)nc1-c1cccnc1)c1cccnc1	VP16 counter inconclusive, RORgamma inh 14µM
Cc1ccccc1N1CCN(C(=S)c2ccc([N+](=O)[O-])cc2)CC1	TDP1 cell CPT inconclusive, TDP1 cell noCPT inconclusive
Cc1ccc(C2(C)NC(=O)N(CC(=O)Nc3ccc4c(c3)CCC4)C2=O)cc1 (centres undefined)	TDP1 cell CPT inconclusive (no result: VP16 counter, RORgamma inh)
COc1ccc(C)cc1NC(=O)Cn1c(=O)oc2ccccc21	TDP1 cell CPT 9.2µM, TDP1 cell noCPT 2.1µM (no result: TDP1 block)
O=C(CCCSc1nc2ccccc2c(=O)[nH]1)c1ccc(F)cc1	TDP1 cell CPT 12µM, TDP1 cell noCPT inconclusive
CCN(c1ccccc1)S(=O)(=O)c1ccc(NC(=O)c2cc(=O)c3cc(C)c(C)cc3o2)cc1	none (no result: VP16 counter, RORgamma inh)
O=C(Nc1ccc(S(=O)(=O)NCc2ccccc2)cc1)c1ccc(Br)o1	TDP1 cell CPT 21µM, RORgamma inh inconclusive, TDP1 cell noCPT 21µM
Cc1ccccc1NC(=O)c1cccc(Cn2cc(Br)c([N+](=O)[O-])n2)c1	TDP1 cell CPT inconclusive, RORgamma inh inconclusive, TDP1 cell noCPT inconclusive
Cc1ccnc(N(C(=O)Nc2ccccc2)C2=NCC(C)(C)S2)c1	VP16 counter inconclusive, RORgamma inh 11µM (no result: TDP1 block)
CCOC(=O)C1CCCN(C(=O)c2nn(-c3ccc(C)cc3)c(=O)n(C)c2=O)C1 (centres undefined)	none (no result: VP16 counter, RORgamma inh)
CCCc1n[nH]c(=O)[nH]1	none
CN(CC(=O)Nc1ccc(Cl)c(Cl)c1)C(=O)c1ccccc1SCC(=O)N1CCCC1	TDP1 cell CPT inconclusive, TDP1 cell noCPT 23µM (no result: VP16 counter, RORgamma inh, TDP1 block)
CN1CCCC2(CCCN(Cc3nc(Cc4cccc(C(F)(F)F)c4)no3)C2)C1 (centres undefined)	TDP1 cell noCPT inconclusive
CCOCCOC(=O)c1[nH]c2c(c1C)C(=O)CC(c1cc(OC)c(OC)c(OC)c1)C2 (centres undefined)	VP16 counter inconclusive, TDP1 cell CPT 10µM, RORgamma inh inconclusive, TDP1 cell noCPT 9.2µM (no result: TDP1 block)
Cc1cc(OCC(=O)NC(Cc2c[nH]c3ccccc23)C(=O)O)ccc1Cl (centres undefined)	none (no result: VP16 counter, RORgamma inh, TDP1 block)
C#CCOCCOCCOCCNc1nc(N2CCN(C(=O)[C@H](Cc3ccc(O)cc3)n3cc([C@@H](N)C(C)CC)nn3)CC2)nc(N2CCN(C(=O)[C@H](CCCCN)n3cc([C@@H](N)CC(C)C)nn3)CC2)n1 (some centres undefined)	none (no result: TDP1 cell CPT, TDP1 cell noCPT)
O=C(Nc1ccc(-c2nc3cccnc3s2)cc1)c1ccco1	TDP1 cell CPT inconclusive, TDP1 cell noCPT 13µM
CC(=O)NNC(=S)NCCc1ccccc1	RORgamma inh 11µM
CC(C)CNC(=O)c1cccc(Cn2cc(Cl)cn2)c1	none
Cc1ccc(NC(=O)COC(=O)Cn2cnc3c2c(=O)n(C)c(=O)n3C)cc1	none (no result: VP16 counter, RORgamma inh)
CC1CN(S(=O)(=O)c2ccc(NC(=O)c3cc(-c4ccccc4O)n[nH]3)cc2)CC(C)O1 (centres undefined)	TDP1 cell CPT 21µM, RORgamma inh inconclusive, TDP1 cell noCPT inconclusive
COC(=O)c1ccc(OCC2c3cc(OC)c(OC)cc3CCN2C(=O)COc2ccc(Cl)cc2)cc1 (centres undefined)	TDP1 cell CPT 21µM, TDP1 cell noCPT 29µM (no result: VP16 counter, RORgamma inh)
